# Vaccinia mCherry = qHTS for Stage-Specific Inhibitors of Vaccinia Orthopoxvirus: mCherry Reporter Primary qHTS. 310,000 compounds, 0.63% hits. Potency, µM (doses to about 36.5 µM), for the others: at the highest dose activity change, negative = inhibition, hits mostly inhibitors. Vaccinia virus mCherry reporter infection, fluorescence; calls by dose curve; tested in A549 cells; also: potency is read from the fitted curve at half-maximal effect; nearly all actives have a fitted effect of over 35% in size
# Vaccinia Venus = qHTS for Stage-Specific Inhibitors of Vaccinia Orthopoxvirus: Venus Reporter Primary qHTS | Vaccinia virus Venus reporter expression, fluorescence | Potency, µM (series often up to 36.5 µM), inactives show at the top dose activity change, negative = inhibition, usual class: inhibitors | 330,000 compounds, 0.46% hits | AID 720580, 2013; calls by dose curve; tested in A549 cells; also: potency is read from the fitted curve at half-maximal effect; nearly all actives have a fitted effect of over 30% in size
# HCMV inh = qHTS Assay for inhibitors of the human cytomegalovirus (HCMV); HFF cells, HCMV-luciferase reporter, 72 h; active compounds read low; activity change, negative = inhibition, % at 57.5 µM; 410,000 compounds, 4.5% hits; in the data active = activity change below about -60%; inconclusive = no clear call, values can overlap the other calls; inactive = above about -39%
#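 Screen run at 2 compound doses on HFFs infected with reporter HCMV, MOI 1 PFU/cell. Luciferase activity from cell lysates at 72 h post infection gave inhibition relative to buffer-only and Salinomycin wells.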
# HCV inh = qHTS Assay for Inhibitors of Hepatitis C Virus (HCV); 340,000 compounds, 3.4% hits; Potency, µM (top dose mostly 41.8 µM), for the others: at the top dose activity change, negative = inhibition, hits mostly inhibitors; Huh7.5.1 HCVcc-Cre infection, luciferase reporter, 44 h; also: potency is read from the fitted curve at half-maximal effect
#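 A cell-based infection assay in which seeded cells (1,000 per well) receive test compound after 4 h, are inoculated with HCVcc-Cre at approximately 0.5 moi, and are incubated 44 h before luminescence detection.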
# FMDV antiviral = High Throughput Screening for Foot and Mouth Disease Virus Antivirals | FMDV antiviral cell-based qHTS | Potency, µM (titrated, usually from 57.9 µM), without a hit: at the highest dose activity change, negative = inhibition, hits mostly inhibitors | 410,000 compounds, 1.2% hits | AID 1159524, 2015; calls by dose curve; tested in HEK293T cells; also: read-out not given here; potency is read from the fitted curve at half-maximal effect; nearly all actives have a fitted effect of over 45% in size
# Sm TGR block = qHTS Assay for the Inhibitors of Schistosoma Mansoni Peroxiredoxins | Schistosoma mansoni thioredoxin glutathione reductase (TGR), Q962Y6 | purified TGR, DTNB reduction, TNB absorbance 405 nm | Potency, µM (series often up to 114 µM), inactives show top-dose activity change, negative = inhibition, actives largely listed as inhibitors | 360,000 compounds, 3% hits; also: potency is read from the fitted curve at half-maximal effect; nearly all actives have a fitted effect of over 60% in size
#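 TGR 20 nM + NADPH 100 uM (dispensed conc.), cpd preinc 15 min RT; start with NADPH (500 uM addition) then DTNB (15 mM addition). Kinetic TNB absorbance, 405 nm filter. Four-parameter Hill fit across titration.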
# Starred values were filed as active, the others as inactive; i = inactive; ? = inconclusive; nt = no result shown; ! = not confirmed by another sample; [ ] = dose if it differs, or a comment. In the library only some 9.3% were active in any assay of this set; here they are far more common. Unless noted, calls follow the shape of the dose curve; as a rule, active = well fitted curve in the direction sought with a large enough effect; inconclusive = small, poorly fitted or top-dose-only effect, or another doubt; inactive = no such curve, though single readings can be large; an effect the other way counts as inactive or inconclusive. % is scaled to controls: 0 for no effect and ±100 for the full control effect.
SMILES,Vaccinia mCherry,Vaccinia Venus,HCMV inh,HCV inh,FMDV antiviral,Sm TGR block
CC(C)c1ccc(S(=O)(=O)N2CCN(C(=O)C3CC3C)CC2)cc1 (configuration not stated),-2%,-8%,-6,?,-25%,-15%
COc1ccc(Nc2ncc(C(=O)N3CCN(c4ccc(F)cc4)CC3)c3ccccc23)cc1,-21%,-15%,-105*!,11µM*,?,4%
CCOc1ccccc1C1C(C#N)=C(N)Oc2cc(C)n(Cc3ccccn3)c(=O)c21 (configuration not stated),nt,nt,12,-3%,15%,35µM*
Oc1ccc(C[C@H]2CNC(=S)N2CC2CCCN2C[C@H](Cc2ccc(O)cc2)N2C[C@H](Cc3ccc(O)cc3)N(CC3CCCCCC3)C2=S)cc1 (some centres not stated),?,?,-67*,?,?,nt
COc1cccc(CCNC(=O)CC2C(=O)NCCN2Cc2ccc(C)o2)c1 (configuration not stated),nt,nt,0,10%,9%,50µM*
O=C(Oc1ccc(/C=N/n2cnnc2)cc1)c1cccc([N+](=O)[O-])c1,4%,4%,-16,12%,-3%,9%
Cc1cccc(/C=C/C(=O)c2cc(Br)ccc(=O)c2O)c1,nt,-3%,-104*,14µM*,?,2%
CC1(C)CC(=O)C2=C(C1)OC(N)=C(C#N)C2c1ccoc1 (configuration not stated),-20%,-6%,56,9%,10%,-15%
CC(C)(C)c1cc(CCC(=O)N2CCC2)cc(C(C)(C)C)c1O,nt,nt,nt,-23%,41%,-24%
COc1ccc(NC(=O)c2ccc(Cl)c(S(=O)(=O)N3CCc4ccccc4C3)c2)cn1,nt,nt,-104*,11µM*,20µM*,-5%
Cc1ccc(-c2nn(-c3ccccc3)cc2C(N)=O)o1,i,-8%,24,-5%,11%,20µM*
Cc1ccc(S(=O)(=O)N2CCN(C(=O)COC(=O)CSc3ccc(C)c(C)c3)CC2)c(C)c1,i,-9%,2,7%,6%,0%
CCNc1nc(Oc2ccc(C(=O)OCC)cc2)nc(N2CCOCC2)n1,nt,nt,nt,nt,nt,-9%
CCCC(=O)N1CCN(c2ccc(NC(=S)NC(=O)c3cccc(C)c3)cc2)CC1,-7%,4%,?,7.1µM*,16µM*,?
COc1ccc(CSc2cccc3cccnc23)cc1[N+](=O)[O-],-19%,-10%,-3,-2%,3%,-2%
CC(C)(C)c1nnc2sc(SC/C(O)=C(\C#N)c3nc4ccccc4[nH]3)nn2c1=O,9%,15%,-14,-22%,-16%,10%[11.4 µM]
CC1CCc2nc(N)c(C#N)c(-c3ccncc3)c2C1 (configuration not stated),-12%,-4%,-23,10%,-14%,7%
c1ccc(CCNc2nc(-c3ccccn3)nc3ccccc23)cc1,-23%,-16%,-103*,2.8µM*,?,2%
Cc1cc(C)c(OCCNCc2ccccc2)c(C)c1,-1%,-16%,-26,-19%,-10%,-6%
CC(C)(C)c1ccc(S(=O)(=O)N2CCN(Cc3cc4c(cc3O)OCO4)CC2)cc1,i,-2%,-23,-12%,-15%,2.8µM*
O=C(Nc1ccncc1)c1cccn(Cc2ccccc2)c1=O,i,-12%,-75*,8.9µM*,?,?
Cc1ccc(C(=O)COC(=O)c2cccc(NC(=O)c3ccc([N+](=O)[O-])cc3[N+](=O)[O-])c2)cc1,nt,nt,124,11µM*,?,-3%
Cc1cc(Nc2cccc(Cl)c2)nc2ccc(NC(=O)Cc3c(F)cccc3Cl)cc12,-10%,-18%,-40,nt,-3%,-1%
COC(=O)N1C(=O)[C@@](Cc2ccccc2)(c2ccccc2)N1C(=O)OC,?,?,12,22%,?,3.5µM*
CSc1ccc(-c2nc(CSCC(=O)N3CCOCC3)c(C)o2)cc1,nt,nt,-74*,?,?,8%
SMILES,Vaccinia mCherry,Vaccinia Venus,HCMV inh,HCV inh,FMDV antiviral,Sm TGR block
CCCn1nc(NC(=O)CC)c2cc3cccc(C)c3nc21,-19%,-27%,?,?,-2%,1%
CN(C)Cc1c(O)ccc2c(-c3ccccc3)cc(=O)oc12,-22%,-17%,-35,0%,-3%,20%
Cn1cc(CN2CCCC(CO)(Cc3ccccc3)C2)c2ccccc21 (configuration not stated),-16%,3%,?,?,?,-15%
Cc1cccc(NC(=O)c2cc(S(=O)(=O)N3CCCCCC3)cn2C)c1C,0%,-13%,1,nt,-19%,4%
COC(=O)C(Cc1ccc(O)cc1)NS(=O)(=O)Cc1ccccc1 (configuration not stated),nt,nt,12,nt,nt,nt
CCNc1ncc2nc(-c3ccccc3)c(=O)n(C3CC3)c2n1,nt,nt,nt,nt,6%,nt
CCOC(OCC)P(=O)(O)CCCN,i,-6%,nt,nt,-6%,nt
Cc1[nH]n(C(N)=S)c(=O)c1N=Nc1ccc(Br)cc1,nt,nt,67,-14%,8%,-5%
COc1ccc(Br)cc1CN1CCN(Cc2c[nH]c3ccccc23)CC1,?,?,-100*,?,-27%,-11%
COc1cc(/C=C2\SC(=S)N(CCC(=O)Nc3cccc(O)c3)C2=O)cc(OC)c1OC,-7%,-11%,-39,?,20µM*,6%
Cc1cc(NC(=O)CSc2nc3c(c(=O)n(C)c(=O)n3C)n2C(C)C)no1,-16%,-4%,47,0%,-25%,6%
CCOc1ccc(-c2cn3c(n2)sc2cc(C(=O)NC(C)C45CC6CC(CC(C6)C4)C5)ccc23)cc1 (configuration not stated),-11%,-11%,nt,nt,-7%,7%
COc1cccc(OCC(O)CN2CCC(CN3C(=O)c4cccc5cccc(c45)C3=O)CC2)c1 (configuration not stated),-23%,-23%,-65*,?,?,-6%
CCS(=O)(=O)c1ccc(N=Nc2ccc(O)c3ncccc23)c(OC)c1,7.9µM*,?,-92*,?,?,3%
COc1cc([C@@H]2CC=C(C(=O)O)CN2S(=O)(=O)c2ccc(C)cc2)cc(OC)c1OC,-5%,-14%,-12,23%,-10%,-17%
O=C(NCc1ccccc1)c1ccc(S(=O)(=O)N2CCCc3ccccc32)cc1,nt,nt,-21,13µM*,-5%,37%
Oc1ccc(C=NNC(=S)Nc2cccnc2)nc1,-26%,-22%,-69*,?,27%,nt
CCCOc1ccc(C2/C(=C(/O)c3ccc(F)cc3)C(=O)C(=O)N2CCCN(C)C)cc1 (configuration not stated),-8%,-10%,7,13%,0%,?
CCOc1cc(CNCCc2cccc(F)c2)ccc1OC,8%,-12%,19,-16%,-19%,-25%
Nc1c(C(=O)c2ccccc2)sc(Nc2ccccc2)c1S(=O)(=O)c1ccccc1,nt,nt,-30,14µM*,23%,1%
